{"source": "the supplement of paper PMC9446081", "note": "Screen size: about 39,000 compounds; about 220 (0.56%) showed activity. What follows is part of a selection rich in actives, with near analogues and random picks from the rest. Unmarked numbers belong to inactive results.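 Further: Wild-type cells incubated without shaking, value is the mean of two biological replicates.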"}
{"tested_on": "Escherichia coli K-12 BW25113", "test": "relative growth (OD600 normalised to plate interquartile mean) (fraction); higher = less growth inhibition, active = 0.2 or less", "conditions": "50 µM; LB; incubation time: overnight (16-24 h)"}
{"smiles": "COP(=O)(OC)C(O)C(Cl)(Cl)Cl", "note": "(stereo unspecified)", "relative growth": 0.874}
{"smiles": "CC(C)C[C@@H]1C(=O)N2CCC[C@@H]2[C@]2(O)O[C@@](NC(=O)[C@@H]3C=C4c5cccc6[nH]cc(c56)C[C@@H]4N(C)C3)(C(C)C)C(=O)N12", "relative growth": 1.04}
{"smiles": "CN(C)[C@@H]1C(=O)[C@H](C(N)=O)C(=O)[C@@]2(O)C(=O)[C@@H]3C(=O)c4c(O)cccc4[C@@](C)(O)[C@H]3C[C@@H]12", "relative growth": "0.182 (active)"}
{"smiles": "CCC(=O)CCCCC[C@@H]1NC(=O)[C@H]2CCCCN2C(=O)[C@H]([C@H](C)CC)NC(=O)[C@H](Cc2cn(OC)c3ccccc23)NC1=O", "relative growth": 1}
{"smiles": "CCCCCCCCCCCCCC(=O)O[C@@H]1[C@@H](C)[C@@]2(O)[C@@H](C=C(CO)C[C@]3(O)C(=O)C(C)=C[C@@H]23)[C@@H]2C(C)(C)[C@]12OC(C)=O", "relative growth": 1.02}
{"smiles": "CO[C@H]1[C@@H](O)C[C@@H](O[C@H]2[C@@H](O)C[C@@H](O[C@H]3[C@@H](O)C[C@@H](O[C@H]4CC[C@@]5(C)[C@@H](CC[C@H]6[C@@H]5C[C@@H](O)[C@@]5(C)[C@H](C7=CC(=O)OC7)CC[C@@]65O)C4)O[C@@H]3C)O[C@@H]2C)O[C@@H]1C", "relative growth": 1}
{"smiles": "COc1cc2c(cc1OC)C13CCN4CC5=CCOC6CC(=O)N2C1C6C5CC43", "note": "(stereo unspecified)", "relative growth": 1.05}
{"smiles": "C[C@@H]1O[C@@H](O[C@H]2CC[C@]3(C=O)[C@H]4CC[C@]5(C)[C@@H](C6=CC(=O)OC6)CC[C@]5(O)[C@@H]4CC[C@]3(O)C2)[C@H](O)[C@H](O)[C@H]1O", "relative growth": 1}
{"smiles": "CC1=C[C@H]2O[C@@H]3[C@H](O)[C@@H](O[C@H]4O[C@H](CO)[C@@H](O)[C@H](O)[C@H]4O)[C@](C)([C@@]2(CO)CC1)[C@]31CO1", "relative growth": 0.947}
{"smiles": "CCCCCCCCCC(=O)O[C@@H]1[C@@H](C)[C@]2(O)[C@@H](C=C(CO)C[C@]3(O)C(=O)C(C)=C[C@@H]23)[C@@H]2C(C)(C)[C@@]12OC(=O)CCCCCCCCC", "relative growth": 1.03}
{"smiles": "N#Cc1cccnc1", "relative growth": 1.01}
{"smiles": "CN(C)[C@@H]1C(=O)[C@@H](C(N)=O)C(=O)[C@@]2(O)C(=O)[C@H]3C(=O)c4c(O)ccc(Cl)c4[C@@](C)(O)[C@H]3C[C@@H]12", "relative growth": "0.037 (active)"}
{"smiles": "CCn1cnc2c(Nc3cccc(Cl)c3)nc(N[C@@H]3CCCC[C@@H]3N)nc21", "relative growth": 0.943}
{"smiles": "CCCCOC(=O)c1ccccc1C(=O)OCCCC", "relative growth": 1.11}
{"smiles": "COP(=S)(OC)Oc1ccc(Sc2ccc(OP(=S)(OC)OC)cc2)cc1", "relative growth": 0.986}
{"smiles": "NCCc1cccc2ccccc12", "relative growth": 1}
{"smiles": "CC12CCC3c4ccc(OC(=O)N(CCCl)CCCl)cc4CCC3C1CCC2O", "note": "(stereo unspecified)", "relative growth": 0.992}
{"smiles": "O=[N+]([O-])c1ccc(N(CCO)CCO)c2c1no[n+]2[O-]", "relative growth": "0.0367 (active)"}
{"smiles": "O=C([O-])Cc1ccccc1.[Na+]", "relative growth": 0.934}
{"smiles": "O=C1CCCC2C3CCCN4CCCC(CN12)C34", "note": "(stereo unspecified)", "relative growth": 1.05}
{"smiles": "C=C(C)[C@H]1CN[C@H](C(=O)O)[C@H]1CC(=O)O", "relative growth": 0.978}
{"smiles": "Oc1cc(Cl)ccc1Oc1ccc(Cl)cc1Cl", "relative growth": "0.0446 (active)"}
{"smiles": "CN1CCOC[C@]2(CCCNC2)C1", "relative growth": 0.994}
{"smiles": "Nc1ccc(Cl)cc1Cl", "relative growth": 1.02}
{"smiles": "CCCCCCCCCCCCCCCC[n+]1ccccc1.[Cl-]", "relative growth": "0.0713 (active)"}
{"smiles": "CCCCCCCCCCCCCCCC[n+]1ccccc1", "relative growth": "0.16 (active)"}
{"smiles": "COc1cccc2c1C(=O)c1c(O)c3c(c(O)c1C2=O)C[C@@](O)(C(=O)CO)C[C@@H]3O[C@H]1C[C@H](N2CCO[C@H](OC)C2)[C@H](O)[C@H](C)O1", "relative growth": 0.933}
{"smiles": "C[C@@]12C(=O)OC(=O)[C@]1(C)[C@H]1CC[C@@H]2O1", "relative growth": 0.933}
{"smiles": "CC(=O)O[C@H]1C[C@H](O[C@H]2[C@@H](O)C[C@H](O[C@H]3[C@@H](O)C[C@H](O[C@H]4CC[C@@]5(C)[C@@H](CC[C@H]6[C@@H]5C[C@@H](O)[C@]5(C)[C@@H](C7=CC(=O)OC7)CC[C@]65O)C4)O[C@@H]3C)O[C@@H]2C)O[C@H](C)[C@H]1O[C@@H]1O[C@H](CO)[C@@H](O)[C@H](O)[C@H]1O", "relative growth": 0.986}
{"smiles": "O=c1[nH]c2ccccc2n1C1CCN(Cc2ccc(-c3nc4cc5[nH]cnc5cc4nc3-c3ccccc3)cc2)CC1", "relative growth": 1.09}
{"smiles": "CC1OC(OC2C=C3CCC4C(CCC5(C)C(c6ccc(=O)oc6)CCC45O)C3(C)CC2)C(O)C(O)C1O", "note": "(stereo unspecified)", "relative growth": 0.977}
{"smiles": "CN1[C@@H]2CC[C@H]1C[C@H](O)C2", "relative growth": 1}
{"smiles": "c1cnc2[nH]cc(CN3CCNCC3)c2c1", "relative growth": 0.977}
{"smiles": "C[CH2][Hg][S]c1ccccc1C(=O)[O-].[Na+]", "relative growth": "0.0484 (active)"}
{"smiles": "CC12CCC3C(CCC4CC(=O)CCC43C)C1CCC2=O", "note": "(stereo not drawn) [\"5alpha-ANDROSTAN-3,17-DIONE\"]", "relative growth": 0.862}
{"smiles": "Cc1c(N)nc([C@H](CC(N)=O)NC[C@@H](N)C(N)=O)nc1C(=O)N[C@H](C(=O)N[C@@H](C)[C@H](O)[C@@H](C)C(=O)N[C@@H](C(=O)NCCc1nc(-c2nc(C(=O)NCCC[S+](C)C)cs2)cs1)[C@@H](C)O)[C@@H](O[C@H]1O[C@H](CO)[C@H](O)[C@@H](O)[C@H]1O[C@H]1O[C@H](CO)[C@@H](O)[C@H](OC(N)=O)[C@@H]1O)c1cnc[nH]1", "relative growth": "0.0324 (active)"}
{"smiles": "CN[C@H]1C[C@@H](N)[C@H](O)[C@@H](O[C@@H]2O[C@H](CO)[C@H](O)[C@@H]3O[C@@]4(O[C@H]23)O[C@H]([C@@H](N)CO)[C@H](O)[C@H](O)[C@H]4O)[C@@H]1O", "relative growth": "0.0323 (active)"}
{"smiles": "CCC(=O)CCCCC[C@@H]1NC(=O)[C@H]2CCCCN2C(=O)[C@H]([C@@H](C)CC)NC(=O)[C@H](Cc2cn(OC)c3ccccc23)NC1=O", "relative growth": 0.957}
{"smiles": "CN[C@@H]1[C@@H](O)[C@@H](O[C@@H]2[C@H](O)[C@@H](O[C@H]3O[C@H]([C@@H](C)O)[C@@H](O)[C@H](O)[C@H]3N)[C@H](N)C[C@@H]2N)OC[C@]1(C)O", "relative growth": 0.484}
{"smiles": "C=C1[C@@H](C)[C@H]2[C@H](Cc3ccccc3)NC(=O)[C@]23[C@H](OC(C)=O)/C=C/[C@](C)(O)C(=O)[C@@H](C)C/C=C/[C@H]3[C@@H]1O", "relative growth": 0.976}
{"smiles": "Oc1ccc(Cl)cc1Cc1cc(Cl)ccc1O", "relative growth": 0.398}
{"smiles": "COC(=O)C[C@](O)(CCC(C)(C)O)C(=O)O[C@@H]1C(OC)=C[C@]23CCCN2CCc2cc4c(cc2[C@H]13)OCO4", "relative growth": 1.02}
{"smiles": "CCNC(=O)[C@H]1O[C@@H](n2cnc3c(N)ncnc32)[C@H](O)[C@@H]1O", "relative growth": 0.996}
{"smiles": "CCOP(=S)(OCC)Oc1nc(Cl)c(Cl)cc1Cl", "relative growth": 1.06}
{"smiles": "CC(=O)OCC1=C(C(=O)O)N2C(=O)[C@@H](NC(=O)CCC[C@@H](N)C(=O)O)[C@@H]2SC1", "relative growth": 1.02}
{"smiles": "CC1(C)C(=O)C=CC2(C)C1=C(O)C(=O)C1(C)C2CCC2(C)C(c3ccoc3)CC3OC321", "note": "(stereo unspecified)", "relative growth": 1.07}
{"smiles": "CC12CCC(O)CC1CCC1C2CC(O)C2(C)C(C3=CC(=O)OC3)CCC12O", "note": "(stereo unspecified)", "relative growth": 0.988}
{"smiles": "[NH2][Pt]1([NH2])[O]C(=O)C2(CCC2)C(=O)[O]1", "relative growth": 0.958}
{"smiles": "C[C@@]1(C(=O)O)[C@H]2CC[C@@H](O2)[C@@]1(C)C(=O)O", "relative growth": 0.979}
{"smiles": "O=[N+]([O-])C(Br)(CO)CO", "relative growth": "0.0475 (active)"}
{"smiles": "O=C1C=C2C(=CCO[C@@H]2O)O1", "relative growth": 1}
{"smiles": "COc1cccc(C2(N)CCCC2)c1", "relative growth": 1.02}
{"smiles": "COP(=S)(OC)Oc1cc(Cl)c(Cl)cc1Cl", "relative growth": "0.0496 (active)"}
{"smiles": "O=C(Cc1ccccc1)c1ccccc1", "relative growth": 0.986}
{"smiles": "CNC(=O)Oc1cccc2ccccc12", "relative growth": 1.05}
{"smiles": "CO[C@@H]1C[C@@H](C[C@H]2CC[C@H](C)[C@H]([C@@H](C)C(=O)O)O2)O[C@]2(O[C@](C)([C@H]3CC[C@@](C)([C@H]4O[C@@H]([C@H]5O[C@@](O)(CO)[C@H](C)C[C@@H]5C)C[C@@H]4C)O3)C[C@H]2C)[C@@H]1C", "relative growth": 0.945}
{"smiles": "CCOCC(=O)N1CC[C@H]2CNC[C@H]21", "relative growth": 0.983}
{"smiles": "O=C1N[C@@H]2C(=C[C@H](O)[C@@H](O)[C@H]2O)c2cc3c(c(O)c21)OCO3", "relative growth": 0.913}
{"smiles": "COC(=O)[C@]1(Cc2ccccc2N=[N+]=[N-])N=C(c2ccc(OCCCO)cc2)O[C@@H]1c1ccccc1N=[N+]=[N-]", "relative growth": 1.03}
{"smiles": "C[C@@H](N)Cc1ccc(O)cc1", "relative growth": 0.992}
{"smiles": "CCOC(=O)c1c(CN2CCN(c3ccccc3)CC2)n(Cc2ccccc2)c2cc(Br)c(O)cc12", "relative growth": 1.03}
{"smiles": "CN1CC(=O)N(c2cccnc2)C[C@]12CCNC2", "relative growth": 0.998}
{"smiles": "CN(C)[C@@H]1C(=O)C(C(N)=O)=C(O)[C@@]2(O)C(O)=C3C(=O)c4c(O)cccc4[C@](C)(O)[C@H]3C[C@@H]12", "relative growth": "0.0416 (active)"}
{"smiles": "Cc1nc2c(=O)n(C)c(=O)nc-2n(C)n1", "relative growth": "0.0393 (active)"}
{"smiles": "CC(=O)Oc1ccc(Cl)c2cccnc12", "relative growth": "0.0572 (active)"}
{"smiles": "CNc1ccc2oc(C[C@H]3O[C@@]4(CC[C@H]3C)O[C@H]([C@H](C)C(=O)c3ccc[nH]3)[C@H](C)C[C@H]4C)nc2c1C(=O)O", "relative growth": 0.962}
{"smiles": "CC[C@@H](C)NC=C1C(=O)NC(=O)NC1=O", "relative growth": 1.01}
{"smiles": "CC(=O)OC1CCC2(C)C(CCC3C2CCC2(C)C(C4=CC(=O)OC4)C(OC(C)=O)CC32O)C1", "note": "(stereo unspecified)", "relative growth": 1.01}
{"smiles": "O=C1C=C2C(=CCOC2O)O1", "note": "(stereo unspecified)", "relative growth": "0.0434 (active)"}
{"smiles": "CC(=O)N1CCCC[C@]12CCNC2", "relative growth": 0.984}
{"smiles": "CN[C@@H]1[C@@H](O)[C@@H](O[C@@H]2[C@@H](O)[C@H](O[C@H]3O[C@H](CN)CC[C@H]3N)[C@@H](N)C[C@H]2N)OC[C@]1(C)O.CN[C@@H]1[C@@H](O)[C@@H](O[C@@H]2[C@@H](O)[C@H](O[C@H]3O[C@H]([C@@H](C)N)CC[C@H]3N)[C@@H](N)C[C@H]2N)OC[C@]1(C)O.CN[C@@H]1[C@@H](O)[C@@H](O[C@@H]2[C@@H](O)[C@H](O[C@H]3O[C@H]([C@@H](C)NC)CC[C@H]3N)[C@@H](N)C[C@H]2N)OC[C@]1(C)O", "relative growth": 0.624}
